Source: PubChem (National Center for Advancing Translational Sciences (NCATS))
The list is not random: actives were taken first. Their share in the collection is about 6%.
D1 ag: human D1 receptor agonism; P21728; HEK293 T-REx D1 cells, calcium flux, agonist mode; activation, % at 2 µM; actives 1% (n = 360,000); AID 504660; in the data active = activation above about 30%; note: 0% is about no effect
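Inducible HEK293 T-REx D1 cells, force-coupled to calcium signalling, were plated at 4000 cells/well with tetracycline and held overnight at 30 C. After no-wash calcium dye loading, compound-evoked calcium rise over 180 s flagged agonists.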
D1 PAM: enhances dopamine response at the human D1 receptor; actives 0.036% (n = 360,000); potentiation, % at 10 µM; HEK293 TREx D1 cells, calcium flux, dopamine EC20 potentiation; P21728; in the data active = potentiation above about 30%; note: 0% is about no effect
D1 antagonist: human D1 dopamine receptor antagonism. P21728. HEK293 TREx D1 cells, calcium flux, dopamine EC80; stronger effect = lower value. activity change, negative = inhibition, % at 10 µM. actives 3.2% (n = 360,000). AID 504652; in the data active = activity change below about -30%; note: % is set by controls: 0 for no effect and ±100 for the full control effect
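Cells carrying a force-coupled, tetracycline-inducible human D1 receptor report calcium flux. Each well gets a 10 s baseline, compound with 180 s monitoring, then an EC80 dopamine stimulus with a second 180 s kinetic read.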
DRD3 agonist: agonists of human D3 dopamine receptor; P35462; D3R DiscoveRx beta-arrestin cells, luminescence, 90 min; max activation, %; actives 0.58% (n = 410,000); in the data active = max activation above about 30%; note: 0% is about no effect
Target sequence (P35462 whole entry, looked up): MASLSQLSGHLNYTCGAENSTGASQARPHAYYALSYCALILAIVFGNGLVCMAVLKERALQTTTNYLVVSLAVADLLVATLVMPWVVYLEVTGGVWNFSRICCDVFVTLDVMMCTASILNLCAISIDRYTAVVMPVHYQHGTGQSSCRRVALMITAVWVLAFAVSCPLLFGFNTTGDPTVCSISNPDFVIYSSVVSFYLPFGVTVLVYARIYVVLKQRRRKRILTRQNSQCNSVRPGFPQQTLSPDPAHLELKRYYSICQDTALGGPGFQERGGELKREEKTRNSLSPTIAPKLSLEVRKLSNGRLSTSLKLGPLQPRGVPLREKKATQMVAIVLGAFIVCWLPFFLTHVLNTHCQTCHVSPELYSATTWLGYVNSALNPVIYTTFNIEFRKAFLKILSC
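Cells at 1500/well, incubated overnight, then treated with pinned compounds (dopamine as control) for 90 min at 37 degrees C. DiscoveRx reagent added for 30 - 60 minutes at room temperature; luminescence read.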
D3 antag: blocks the human D3 dopamine receptor; P35462; D3R cells, DiscoveRx beta-arrestin luminescence, antagonist mode; stronger effect = lower value; max response, negative = inhibition, %; actives 2.5% (n = 360,000); in the data active = max response below about -50%; inconclusive = no clear call, values can overlap the other calls; note: % is set by controls: 0 for no effect and ±100 for the full control effect
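Cells expressing the human receptor were seeded at 1500 cells/well, incubated overnight at 37 degrees C in 5% CO2, then exposed to library compounds with dopamine controls for 90 minutes at 37 degrees C before luminescent detection.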
* = called active by the depositor; ? = inconclusive; . = not tested or not shown.

SMILES	D1 ag	D1 PAM	D1 antagonist	DRD3 agonist	D3 antag
Cc1cc2c(c(=O)n1Cc1cccnc1)C(c1ccccc1)C(C#N)=C(N)O2 (centres undefined)	0.9	-5.3	-13.6	-1.6	19.1
O=C(CCN1C(=O)S/C(=C\c2ccc(F)cc2)C1=O)Nc1ccc(C(=O)O)c(O)c1	4.8	-0.1	2.0	-8.2	19.3
COc1cccc(C(=O)Nc2ccc3nc(SCC(=O)N4CCOCC4)sc3c2)c1	-0.3	-1.1	-2.5	3.0	.
CC(Oc1ccccc1)C(=O)Nc1ccc(C(N)=O)cc1 (centres undefined)	13.5	4.3	-27.2	-31.3	?
COc1ccccc1N1CCN(CCCOc2ccc(F)cc2)CC1	0.2	-9.2	-17.0	-17.3	-90.7*
Cc1ccc(C(=O)N/C(=C\c2cccs2)C(=O)NCCc2c[nH]c3ccccc23)cc1C	1.7	2.7	-38.6*	-3.5	-26.8
CCCCn1c(SCC(=O)N2CCC(C)CC2)nc2ccsc2c1=O	3.3	-1.4	3.3	30.2*	10.7
CCCSc1ncc(Cl)c(C(=O)Nc2sc(C(C)=O)c(C)c2C(=O)OCC)n1	-1.6	-0.6	-1.6	2.9	.
Cc1ccccc1NC(=O)c1c(NC(=O)C(F)(F)F)sc2c1CCCCC2	35.4*	-0.6	-20.9	-4.1	.
O=C(c1cnsn1)N1CCC(CO)(Cc2cccc(F)c2)CC1	0.6	2.8	-0.5	13.2	1.2
c1cc2c(cc1C1CCCCC1)c1c3n2CCCNC3CCC1 (centres undefined)	122.2*	17.9	-7.1	5.4	3.1
COc1ccc(Br)cc1CN1CCN(Cc2c[nH]c3ccccc23)CC1	37.8*	-17.5	-14.5	-49.5	-89.9*
CN1CCN(c2nc(-c3cc4ccccc4o3)cs2)CC1	4.2	-3.9	4.9	-8.3	2.0
O=C(c1ccc2c(c1)N(Cc1cccc(Cl)c1)C(=O)c1ccccc1S2(=O)=O)N1CCC(Cc2ccccc2)CC1	4.7	-2.8	-34.1*	3.5	.
OCC(O)CN1CCCC1 (centres undefined)	2.7	-0.2	-31.9*	-0.9	-5.7
CC(=O)c1cccc(Nc2cc(C)nc3ccc(C)cc23)c1	-0.9	-19.9	-39.6*	-6.1	-12.2
O=C(O)Cc1sc(Nc2ccccc2)nc1-c1ccccc1	-1.3	-1.7	-2.2	-4.2	.
COc1cc(/C=N/NC(=O)c2cc(-c3ccc4c(c3)OCO4)n[nH]2)ccc1O	2.1	-5.8	-12.8	60.8*	38.0
CCOc1ccc(CCN2C(=S)N([C@@H](Cc3ccc(O)cc3)CN3CCC[C@@H]3CN3C(=S)NC[C@@H]3CC(C)C)C[C@@H]2Cc2ccc(O)cc2)cc1	.	.	.	-20.2	-79.7*
C[C@@H]1CN([C@H](C)CO)C(=O)CCCn2cc(nn2)CO[C@H]1CN(C)C(=O)Nc1ccc(C(C)(C)C)cc1	.	.	.	-13.6	-100.2*
CCC(C)(C(=O)NC1CCCC1)N(C(=O)c1cnccn1)c1ccccc1 (centres undefined)	4.8	-4.7	-45.1*	4.1	-1.1
OC(COCCOc1ccc(Br)cc1)CN1CCN(Cc2ccccc2)CC1 (centres undefined)	27.4	-10.6	-31.2*	-5.0	-2.4
CC(=O)Nc1ccccc1OCC(=O)c1ccc2c(c1)OCO2	4.4	-0.3	-0.4	46.6*	13.3
COc1cc(-c2oc3ccc(C)cc3c(=O)c2O)cc(OC)c1OC	23.8	1.9	-13.6	5.5	.
COc1ccc(Cn2c(C(=O)O)c(CNCCc3cccs3)c3ccc(C)cc32)cc1	-0.6	3.3	8.7	0.3	.
SMILES	D1 ag	D1 PAM	D1 antagonist	DRD3 agonist	D3 antag
CN1CCN(c2ccc(NC(=O)c3ccc(C(F)(F)F)cc3)cn2)CC1	3.7	-8.3	-41.3*	-4.7	-9.1
CCOc1ccc(NC(=O)CCNS(=O)(=O)c2ccc3c(c2)CCCC(=O)N3)cc1	0.9	-2.5	5.7	-10.1	.
Nc1ccc(/C=C/C(=O)c2ccco2)cc1	72.0*	0.5	6.7	-7.7	-11.1
Cn1cnc([N+](=O)[O-])c1S(=O)(=O)Nc1ccccc1	.	.	.	-19.2	-9.8
O=C(O)CN1C(=O)c2ccc(Oc3ccc([N+](=O)[O-])cc3)cc2C1=O	0.8	-0.3	-9.5	1.6	3.7
O=C(CC1C(=O)N(c2ccc(F)cc2)C(=O)N1Cc1cccnc1)Nc1ccc(F)cc1 (centres undefined)	-1.0	-1.4	-5.8	6.3	.
CCCNC(=O)c1c(C)nn(-c2cccc(C)c2)c1-n1cccc1	1.1	-2.1	1.3	1.7	.
O=C(CN1CCSCC1)N/N=C/c1ccccc1F	2.0	3.1	-7.3	-9.2	-19.3
CC1(C(=O)NS(=O)(=O)c2cccc(OC(F)F)c2)CCN1C(=O)c1cccc(F)c1 (centres undefined)	.	.	.	-6.4	-5.8
CC(NC(=O)c1ccccc1Cl)C(=O)Nc1ccc2c(c1)OCO2 (centres undefined)	0.6	2.0	-83.1*	5.0	0.3
CCOc1ccc(NC(=O)CCCn2c(C)c3cnn(-c4ccccc4)c(=O)c3c2C)cc1	-2.2	0.2	-0.5	-13.5	.
CC(=O)Nc1ccc(/C=N/NC(=O)CCN2CCN(c3ccccc3)CC2)cc1	-0.5	-6.5	-20.4	-4.0	-83.9*
Oc1ccc(C=NCC2COc3ccccc3O2)cc1 (centres undefined)	2.2	2.5	-7.0	-32.2	-23.9
O=C(NCC(c1cccnc1)N1CCN(c2ccccc2F)CC1)c1ccccc1 (centres undefined)	0.7	-7.2	-31.8*	3.6	2.8
CCc1ccccc1NC(=O)C(=O)NCC(c1cccnc1)N1CCc2ccccc21 (centres undefined)	0.2	-4.5	0.3	4.5	.
O=C(Cn1cc(C(=O)c2ccncc2)c(=O)c2cc(F)ccc21)Nc1ccc(Cl)cc1	0.5	5.2	-4.3	-12.1	.
Cc1ccc(S(=O)(=O)n2ccc(OC(=O)c3cccs3)n2)cc1	30.2*	-4.4	-26.0	-16.5	0.0
CCOc1ccc(NC(=O)NC(C)c2c(-n3cccc3)sc3c2CCN(CC)C3)cc1 (centres undefined)	43.0*	1.6	-7.1	-19.3	.
Cn1c(CNC2CCCCC2)c(C#N)c2ccccc21	-0.3	-2.8	-22.8	-6.1	-76.7*
Cc1cc(C(=O)N/N=C/c2c(C)[nH]c3ccccc23)n[nH]1	2.7	1.1	-20.4	-5.7	6.9
COc1cc(/C=C2\SC(=S)N(NC(=O)c3ccncc3)C2=O)ccc1O	21.6	-4.7	27.5	-3.1	-25.3
CCOC(=O)c1ccc(NC(=O)c2cnc3c(-c4ccc(F)cc4)c(C)nn3c2C)cc1	4.0	-5.0	-39.7*	-4.5	.
CCOc1ccc(CNCc2c(C(=O)O)c(C)n(Cc3ccc(F)cc3Cl)c2C)cc1	23.1	-0.2	13.0	-18.8	.
CCN(CC)C(=O)Cn1cc(C(=O)C(=O)NCCc2ccccc2)c2ccccc21	0.9	0.2	-2.8	1.0	3.3
O=C(NCCc1ccc(Cl)cc1)C1CCC(=O)N1Cc1ccccc1Cl (centres undefined)	4.7	1.0	1.0	-10.6	-27.7
N=C1/C(=C\c2coc3ccccc3c2=O)C(=O)N=C2SC=CN12	341.5*	-6.0	-13.3	1.7	11.6
Cc1ccc(NC(=O)CNCC(c2ccccc2)N(C)C)cc1F (centres undefined)	3.8	-2.2	1.5	-12.5	-28.1
